# From PubChem BioAssay
# MITF inh: MITF inhibitors, primary screen, biochemical, AlphaScreen, human; Microphthalmia-associated transcription factor (Homo sapiens), O75030; AlphaScreen MITF homodimerization, bead proximity signal; inhibition, % at 2.6 µM; 0.91% of 650,000 active; in the data active means inhibition above about 50%
# FBW7 act: FBW7 E3 ligase activators, primary screen, biochemical, AlphaScreen, human. F-box/WD repeat-containing protein 7 (Homo sapiens), Q969H0. AlphaScreen FBW7–phospho-cyclin E peptide binding, activator screen. normalized activity (activation), % at 26.1 µM. 0.13% of 650,000 active; in the data active means normalized activity above about 1.9%;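 further: purified mutant Fbw7 with reduced substrate affinity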
# TEAD-YAP inh: TEAD-YAP interaction inhibition, primary screen, TEAD-YAP interaction inhibitor project, luminescence, HEK-TIYL cells | TEAD-Gal4/YAP UAS-luciferase luminescence | inhibition, % at 9.12 µM | 1.4% of 640,000 active | AID 1259422, 2018; in the data active means inhibition above about 32%
# GPR151 activ: activators of human GPR151, primary screen, cell-based, PathHunter beta-arrestin, luminescence | G-protein coupled receptor 151 (Homo sapiens), Q8TDV0 | PathHunter beta-arrestin GPR151 cells | activation, % at 11.2 µM | 1% of 650,000 active | AID 1508602, 2020; in the data active means activation above about 4.9%
# GPR151 conf act: GPR151 activators, triplicate retest, confirmation, cell-based, PathHunter beta-arrestin, luminescence; shares compounds with GPR151 activ; AID 1508609, 2020; activation, % at 11.2 µM; GPR151 PathHunter beta-arrestin cells, 90 min; % of EA-reagent control over plate median; 6,700 tested, under 10 active;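 active means mean percent activation across replicates above the confirmation screen cutoff of 4.91%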
# GPR119 ag: GPR119 activators in beta-arrestin cells, counter-screen for GPR151 activator project, cell-based, PathHunter beta-arrestin, luminescence, triplicate. 90 min; 0 = compound-well median, 100 = enzyme-acceptor control. shares compounds with GPR151 activ. 0.3% of 6,700 active. activation, % at 11.2 µM. AID 1508611, 2020;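 active means mean percent activation in the counterscreen above 29.09%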;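 further: counterscreen on off-target GPR119 to flag nonselective hits from the GPR151 activator screen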
# Target sequence (Q8TDV5 whole entry, looked up): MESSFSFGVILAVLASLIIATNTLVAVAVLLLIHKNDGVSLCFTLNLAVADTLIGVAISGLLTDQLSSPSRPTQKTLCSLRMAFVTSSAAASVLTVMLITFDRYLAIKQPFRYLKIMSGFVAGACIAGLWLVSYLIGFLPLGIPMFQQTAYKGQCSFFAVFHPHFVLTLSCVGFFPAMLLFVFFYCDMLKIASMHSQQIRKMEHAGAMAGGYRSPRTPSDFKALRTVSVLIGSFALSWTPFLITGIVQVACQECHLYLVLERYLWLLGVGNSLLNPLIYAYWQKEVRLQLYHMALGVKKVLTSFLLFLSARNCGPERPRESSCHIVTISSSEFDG
# Hits are given with their value; i = inactive; nt = no result shown; ! = not active in a repeat. This is a sample that favours compounds with a hit; in the whole collection about 3.4% have one here.
SMILES,MITF inh,FBW7 act,TEAD-YAP inh,GPR151 activ,GPR151 conf act,GPR119 ag
CCOC(=O)c1nc(N)nc(Nc2ccccc2)n1,i,i,i,11,i,i
Cn1c(C(=O)N2CCC(C(N)=O)CC2)cc2sccc21,i,i,i,i,nt,nt
Cc1ccc(C(=O)N2N=C(c3ccc4ccccc4c3)CC2c2ccccc2)cc1 (configuration not stated),i,i,i,i,nt,nt
CCC(C)N(C)C(=O)c1cc2ccccc2c(-c2ccccc2Cl)n1 (configuration not stated),i,i,i,5.4!,i,i
CC(c1ccccc1)C1CC(=O)N(Cc2ccccc2)C1=O (configuration not stated),i,i,i,21.8,i,i
CCCc1ccc(OCCCC(=O)Nc2nnc(COC)s2)cc1,i,i,i,6.9,i,i
CCOC(=O)c1c(C)c(C(=O)NCCC(C)C)c(C)n1C,i,i,i,11.8,i,i
CCCOc1ccc(/C=N/NC(=O)Cc2cn3ccsc3n2)c(O)c1,i,i,i,i,nt,nt
Cc1ccccc1C(=O)On1c(-c2ccc(Cl)c([N+](=O)[O-])c2)nc2ccccc2c1=O,i,i,i,5.8,i,i
CN1CCN(C2=Nc3c(Cl)cc(Cl)c4cccc2c34)CC1,i,i,i,12,i,i
O=C(Nc1ncc(Cc2cccc(C(F)(F)F)c2)s1)c1cccc([N+](=O)[O-])c1,i,i,i,5.1,i,i
Cc1cccc(NC(=O)C(=O)NC2CCCCC2)c1,i,i,i,5.5,i,i
CC1CCN(S(=O)(=O)c2ccc(C(=O)Nc3nc(-c4ccncc4)cs3)cc2)CC1,i,i,i,4.9,i,i
O=C(Nc1ccc(I)cc1)Nc1ccc([N+](=O)[O-])cc1,i,i,i,i,nt,nt
COCCNC(=O)c1cc2c(=O)n3cccc(C)c3nc2n1C,i,i,i,i,nt,nt
CC(C)CNC(=O)COC(=O)c1ccc(O)cc1,i,i,i,i,nt,nt
CC(=O)N1CCC2(CC1)N=C(C)C(c1ccccc1)=N2,i,i,i,7.1,i,i
CN(Cc1ccccc1)C(=O)CCC1CCN(C(=O)C(=O)c2ccccc2)CC1,i,i,i,5.2,i,i
O=C(O)c1ccc(S(=O)(=O)c2ccc(C(=O)O)cc2)cc1,i,i,i,i,nt,nt
COc1ccccc1C(=O)Nc1cc(C(F)(F)F)ccc1F,i,i,i,i,nt,nt
O=C(Nc1nc(-c2ccccc2)cs1)c1ccc(S(=O)(=O)N2CCc3ccccc32)cc1,i,i,i,i,nt,nt
Nc1ncc(Cc2cccc([N+](=O)[O-])c2)s1,i,i,i,5.4,i,i
N#CCn1c(CCl)nc2sc3c(c2c1=O)CCCC3,i,i,i,i,nt,nt
CC(=O)Nc1ccc2nc(NC(=O)c3ccc(Cl)cc3Cl)sc2c1,i,i,i,i,nt,nt
Cc1cc(OCC(=O)NCc2ccc(F)cc2)ccc1Cl,i,i,i,6.1,i,i
Nc1nc2ncc(CNc3ccc(C(=O)N[C@@H](CCC(=O)O)C(=O)O)cc3)nc2c(=O)[nH]1,i,i,nt,5.6,i,i
CCc1ccc(-c2nc3cc(NC(=O)c4cccc(C)c4)ccc3o2)cc1,i,i,i,8.2,i,i
Cc1nnc(NC(=O)CN2CCOCC2)s1,i,i,i,i,nt,nt
